High-throughput results deposited in PubChem BioAssay by University of Kansas High Throughput Screening Laboratory.
mHTT CaM bind = disrupts binding of mutant huntingtin to calmodulin. P42858. AlphaScreen His-mHTT/GST-CaM binding, luminescence. inhibition, % at 15 µM. 3.6% of 190,000 active
Pf apPOL block = Pf-apPOL DNA polymerase inhibition. Recombinant Pf-apPOL, molecular beacon fluorescence, 1.5 h. inhibition, % at 10 µM. 0.25% of 210,000 active
Numbers stand for hits. An excerpt weighted towards active compounds, which were near 3.5% of everything screened. Rule as the data show it: active = inhibition above about 50%; inactive = the rest.

What do the screens show for `COc1cc(/C=C2\SC(=O)N(C)C2=O)c(Br)cc1O`?
mHTT CaM bind: inactive; Pf apPOL block: inactive

Results for Cc1ccc(C)c(C2=NN(C(=O)CN3CCOCC3)C(c3ccc(Cl)cc3)C2)c1 (stereo unspecified) ?
mHTT CaM bind: inactive; Pf apPOL block: inactive

How did Cc1ccccc1-c1nc2s/c(=C\c3ccc(F)cc3)c(=O)n2n1 do in these assays?
mHTT CaM bind: inactive; Pf apPOL block: inactive

How did CSc1nnc(-c2nn(C)c3c2CN(C(=O)c2ccc(C)cc2)CC3)n1C do in these assays?
mHTT CaM bind: inactive; Pf apPOL block: inactive

Results for Cc1cc(=O)oc2cc(Oc3nncc4ccccc34)ccc12 ?
mHTT CaM bind: inactive; Pf apPOL block: inactive

Results for Cc1ccc(Cl)cc1N1CCN(C(=O)c2ccc(Cn3cncn3)cc2)CC1 ?
mHTT CaM bind: 89; Pf apPOL block: inactive

What do the screens show for `COc1ccc(NC(=O)CCC2CCCN(c3cc(NC4CC4)ncn3)C2)c(OC)c1` (stereo unspecified)?
mHTT CaM bind: 60; Pf apPOL block: inactive

How did OC(CN1CCOCC1)Cn1c2ccc(Br)cc2c2cc(Br)ccc21 (stereo unspecified) do in these assays?
mHTT CaM bind: 91; Pf apPOL block: inactive

Results for CCCCC(=O)NC(c1ccc2c(c1)OCO2)c1cc([N+](=O)[O-])c2cccnc2c1O (stereo unspecified) ?
mHTT CaM bind: 99; Pf apPOL block: inactive

Results for COc1ccc(NC(=O)C2=C(C)NC(=O)NC2c2ccc(OC)cc2OC)c(OC)c1 (stereo unspecified) ?
mHTT CaM bind: 73; Pf apPOL block: inactive

What do the screens show for `Cn1nc(-c2nc(C3CC3)no2)c2c1CCN(C(=O)c1ccc(Cl)cc1)C2`?
mHTT CaM bind: inactive; Pf apPOL block: inactive

What do the screens show for `CCCN1C(=O)/C(=C\c2nc3ccccc3c(=O)[nH]2)c2ccccc21`?
mHTT CaM bind: inactive; Pf apPOL block: inactive

Results for Cc1ccc(S(=O)(=O)N=C2C=CC(=O)C(Br)=C2)cc1 ?
mHTT CaM bind: 59; Pf apPOL block: inactive

How did CCc1ccc(NC(=O)Cn2cnc3c(-c4ccc(F)cc4)csc3c2=O)cc1 do in these assays?
mHTT CaM bind: inactive; Pf apPOL block: inactive

Results for COCCCNC(=O)CCc1cn(Cc2ccccc2)c2ccccc12 ?
mHTT CaM bind: inactive; Pf apPOL block: inactive

What do the screens show for `CC(C)C(=O)Nc1ccc2ncnc(N3CCCC3)c2c1`?
mHTT CaM bind: inactive; Pf apPOL block: inactive

How did O=C(Cc1csc(SCC(=O)c2cccs2)n1)NCCc1c[nH]c2ccccc12 do in these assays?
mHTT CaM bind: inactive; Pf apPOL block: inactive

What do the screens show for `O=C(NC(c1cccs1)c1ccc2cccnc2c1O)C1CCCCC1` (stereo unspecified)?
mHTT CaM bind: 97; Pf apPOL block: inactive

What do the screens show for `Cc1sc(C(=O)N2CCCC2)c2ncnc(NCc3cccc(Cl)c3)c12`?
mHTT CaM bind: inactive; Pf apPOL block: inactive

What do the screens show for `COCCn1cc(NC(=O)Nc2ccc(S(N)(=O)=O)cc2)c2ccccc21`?
mHTT CaM bind: inactive; Pf apPOL block: inactive

Results for COc1cc(/C=C2/SC(=Nc3ccc(O)cc3)NC2=O)ccc1O ?
mHTT CaM bind: inactive; Pf apPOL block: inactive

Results for CCOc1ccc2nc(NC(=O)c3ccccc3S(=O)(=O)O)sc2c1 ?
mHTT CaM bind: inactive; Pf apPOL block: inactive

What do the screens show for `CC(C)S(=O)(=O)c1ccc(C(=O)Nc2onc3c2CCCC3)cc1`?
mHTT CaM bind: inactive; Pf apPOL block: inactive

How did COc1ccc(/C=C2\C(=O)Nc3ccc(Br)cc32)c(OC)c1OC do in these assays?
mHTT CaM bind: 100; Pf apPOL block: inactive

Results for CCN(CC)C(=O)COc1ccc2c(C)c(Cc3ccccc3)c(=O)oc2c1C ?
mHTT CaM bind: inactive; Pf apPOL block: inactive

How did Cn1nc(C(=O)NCc2ccc(F)cc2)c2c1CCN(C(=O)CC1CCCC1)C2 do in these assays?
mHTT CaM bind: 76; Pf apPOL block: inactive

What do the screens show for `CCCC(=O)NC(c1ccc(C)cc1)c1ccc2cccnc2c1O` (stereo unspecified)?
mHTT CaM bind: 100; Pf apPOL block: inactive

Results for CC1Oc2ccc(NC(=O)C3CC3)cc2CN(Cc2ccccc2)C1=O (stereo unspecified) ?
mHTT CaM bind: inactive; Pf apPOL block: inactive

What do the screens show for `Cn1nc(-c2nc(-c3ccccc3F)no2)c2c1CCN(C(=O)c1ccccc1F)C2`?
mHTT CaM bind: inactive; Pf apPOL block: inactive

What do the screens show for `CCCCCCOc1ccc(/C=c2\sc3nc(=O)c(C)nn3c2=O)cc1OC`?
mHTT CaM bind: inactive; Pf apPOL block: inactive

What do the screens show for `C=C(C)Cn1c(COc2ccccc2)nc2ccccc21`?
mHTT CaM bind: inactive; Pf apPOL block: inactive

What do the screens show for `Cc1nc(C(=O)NCCc2cccnc2)c(C)n1C1CCN(S(C)(=O)=O)CC1`?
mHTT CaM bind: inactive; Pf apPOL block: inactive

Results for COc1ccccc1NC(=O)c1ccccc1[N+](=O)[O-] ?
mHTT CaM bind: inactive; Pf apPOL block: inactive

Results for O=[N+]([O-])c1ccc(Cc2ncccc2O)cc1 ?
mHTT CaM bind: inactive; Pf apPOL block: inactive

What do the screens show for `CCc1ccc(NS(=O)(=O)c2cc3c(s2)CCN(C(=O)C2CC2)C3)cc1`?
mHTT CaM bind: inactive; Pf apPOL block: inactive

Results for CCC(CC)C(=O)N1CCc2c(c(C(=O)NCc3ccc(F)cc3)nn2C)C1 ?
mHTT CaM bind: 58; Pf apPOL block: inactive

What do the screens show for `CCSc1ccccc1C(=O)Nc1cccc2ccc(OC)nc12`?
mHTT CaM bind: inactive; Pf apPOL block: inactive

How did O=C(NCCc1ccccc1)N1CCCC1c1nc(-c2ccccc2)no1 (stereo unspecified) do in these assays?
mHTT CaM bind: inactive; Pf apPOL block: inactive

How did O=C(Cn1c2c(c(=O)n(C3CCCCC3)c1=O)CCC2)NCc1ccco1 do in these assays?
mHTT CaM bind: inactive; Pf apPOL block: inactive

How did O=C(CCc1nc(-c2ccccn2)no1)NCc1ccc2c(c1)OCO2 do in these assays?
Pf apPOL block: inactive

How did COc1cc(C(=O)Nc2c3c(nn2-c2ccc(C)cc2C)CSC3)cc(OC)c1OC do in these assays?
mHTT CaM bind: inactive; Pf apPOL block: inactive

How did COc1ccc(C=Nc2cccc(N=Cc3ccc(OC)c(OC)c3)c2)cc1OC do in these assays?
mHTT CaM bind: 74; Pf apPOL block: inactive

Results for CCOc1ccccc1OCCOc1ccc([N+](=O)[O-])cc1 ?
mHTT CaM bind: inactive; Pf apPOL block: inactive

How did COc1ccc(CCCC(=O)O)cc1C do in these assays?
mHTT CaM bind: inactive; Pf apPOL block: 63

Results for CCCOc1ccc(C(=O)Nc2nnc(C3CC(=O)N(c4ccc(OCC)cc4)C3)o2)cc1 (stereo unspecified) ?
mHTT CaM bind: inactive; Pf apPOL block: inactive

What do the screens show for `CC(C)n1c(CC2CCN(C(=O)c3cc(-c4ccccc4)n[nH]3)C2)nc2cccnc21` (stereo unspecified)?
mHTT CaM bind: 59; Pf apPOL block: inactive

What do the screens show for `O=C(O)c1ccc(N2N=C(C(F)(F)F)/C(=C/c3ccc(-c4ccccc4[N+](=O)[O-])o3)C2=O)cc1`?
mHTT CaM bind: 50; Pf apPOL block: inactive

Results for CCC(C)NC(=O)C1CC(c2ccccc2)CN(C(=O)c2ccccc2)C1 (stereo unspecified) ?
mHTT CaM bind: inactive; Pf apPOL block: inactive

How did O=C1OCCN1C(=O)[C@H]1[C@H](c2ccc([N+](=O)[O-])cc2)C(c2ccc(F)cc2)=NN1c1ccc(Br)cc1 do in these assays?
mHTT CaM bind: 65; Pf apPOL block: inactive

What do the screens show for `CC1CN(C(=O)C(Cl)Cl)C(C)CN1C(=O)C(Cl)Cl` (stereo unspecified)?
mHTT CaM bind: inactive; Pf apPOL block: inactive
